Bioassay records as filed in PubChem.
DT40 TDP1 CPT: growth inhibition of DT40 Tdp1-/-;hTDP1 cells with camptothecin (screen for TDP1 inhibitors). chicken DT40 Tdp1-/-;hTDP1 cells + 20 nM CPT, ATP luminescence, 48 h. Potency, µM (highest dose often 46.2 µM), most hits filed as inhibitors. 12% of 420,000 active; note: nearly all actives have a fitted effect of over 55% in size
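Cell growth measured by CellTiter-Glo luminescence after a minimum 48 h, 37 C compound exposure with 20 nM CPT in Tdp1-knockout DT40 cells stably expressing hTDP1, seeded 400/well; qHTS titration format.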
MCF10A rereplic: inducers of DNA re-replication in MCF 10A breast cells. MCF 10A DNA re-replication, Hoechst nuclear intensity, 48 h. Potency, µM (titrated, usually from 46.1 µM), hits mostly activators. 2.9% of 350,000 active; note: nearly all actives have a fitted effect of over 50% in size
DT40 TDP1 no CPT: qHTS for Inhibitors of human tyrosyl-DNA phosphodiesterase 1 (TDP1): qHTS in cells in absence of CPT | AID 686978, 2013 | Potency, µM (highest dose often 46.2 µM), actives largely listed as inhibitors | 15% of 420,000 active | DT40 Tdp1-/- hTDP1 cells, no CPT, ATP luminescence, 48 h; note: nearly all actives have a fitted effect of over 55% in size
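Compound effects on proliferation are scored in DT40 Tdp1-/-;hTDP1 cells in the absence of CPT. ATP levels (CellTiter-Glo luminescence) are recorded after a ≥48 hr, 37 °C incubation.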
Chronic BCR inh: chronic active BCR signaling inhibition. Potency, µM (series often up to 46.1 µM), most hits filed as inhibitors. AID 493014. ABC-DLBCL IkBa-CBG/CBR reporter, luminescence ratio, 4 h. 0.05% of 340,000 active; active = well fitted inhibition curve with a large enough effect in the signal ratio, with a control signal flat, not every such curve was filed as active; inconclusive = small, poorly fitted or top-dose-only effect, or effect the other way, or a change in a side signal; the % refers to the signal ratio
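Cell line TMD8 (human ABC DLBCL), stably expressing tet-inducible CBG68-IkBa fusion and CBR; IMDM/0.5% FBS; cpd up to 46 uM; dox induction, 4 h, 37C/5% CO2; dual luminescence; green/red ratio; MG132 control.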
IL-1B inflam inh: blocks inflammasome-driven IL-1 beta release; THP-1 LPS/ATP IL-1B secretion, AlphaLISA, 16 h; active compounds read low; activity change, % at 57.5 µM; 4.7% of 360,000 active; AID 743279; in the data active = activity change below about -50%; inconclusive = mostly about -30% to -49%
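Secreted IL-1B measured by AlphaLISA bead assay after 16 h compound exposure of THP-1 cells; compounds (final up to 57.5 uM) added 1 h before LPS (250 ng/mL) and ATP (1.25 mM) stimulation; lower signal means less secretion.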
SW480 rereplic: DNA re-replication induction in SW480 cells; 1.8% of 340,000 active; Potency, µM (series often up to 46.1 µM), usual class: activators; SW480 DNA re-replication, Hoechst DNA content imaging, 48 h; note: nearly all actives have a fitted effect of over 55% in size
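Readout is total intensity of Hoechst-stained nuclei, excited at 405 nm and collected at 500-530 nm. Compound treatment lasted 48 hr at 37 C in 5% CO2 before staining.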
A number is an active result; [ ] = another dose, or the depositor's remark. Sampled rows, rich in hits. Any-hit rate of the full collection: about 19%. Unless noted, calls come from the whole dose curve; as a rule, active = well fitted curve in the direction sought with a large enough effect; inconclusive = small, poorly fitted or top-dose-only effect, or another doubt; inactive = no such curve, though single readings can be large; an effect the other way counts as inactive or inconclusive.

C[C@H]1COC(=O)[C@H](NC(=O)OCC2c3ccccc3-c3ccccc32)C/C=C\C[C@H](CC(=O)N(CCO)Cc2ccccc2)C(=O)N1 was read as DT40 TDP1 CPT 9.2µM, MCF10A rereplic inconclusive, DT40 TDP1 no CPT 9.2µM, Chronic BCR inh inactive, IL-1B inflam inh inactive and SW480 rereplic inconclusive.
CC(=O)N1N=C(c2ccc(C(C)(C)C)cc2)OC1(C)C was read as DT40 TDP1 CPT 15µM, MCF10A rereplic inconclusive, DT40 TDP1 no CPT 10µM, Chronic BCR inh inactive, IL-1B inflam inh inactive and SW480 rereplic inconclusive.
OC[C@@H]1CN(Cc2ccc(F)cc2)C[C@H](n2cnc3c(NCc4ccco4)ncnc32)O1 was read as DT40 TDP1 CPT inactive, DT40 TDP1 no CPT inconclusive and IL-1B inflam inh inactive.
Screening Cc1cccc(C(=O)Nc2nnc(-c3ccco3)o2)c1 returned DT40 TDP1 CPT 23µM, MCF10A rereplic inactive, DT40 TDP1 no CPT 10µM, Chronic BCR inh inconclusive, IL-1B inflam inh inactive and SW480 rereplic inactive.
For C=CCn1c(N)c(C(=O)OC(C)(C)C)c2nc3ccccc3nc21 the results were DT40 TDP1 CPT 21µM, MCF10A rereplic inconclusive, DT40 TDP1 no CPT 12µM, Chronic BCR inh inconclusive, IL-1B inflam inh inconclusive and SW480 rereplic inconclusive.
`CCOc1ccc(S(=O)(=O)Nc2cc(Cl)ccc2OC)c2cccnc12` gave DT40 TDP1 CPT 15µM and DT40 TDP1 no CPT 15µM.
For O=C(C[C@H]1C/C=C/CC[C@@H](Cc2ccc(F)cc2)C(=O)O[C@@H](c2ccccc2)CNC1=O)NCCO the results were DT40 TDP1 CPT inconclusive, MCF10A rereplic inactive, DT40 TDP1 no CPT inconclusive, Chronic BCR inh inactive, IL-1B inflam inh inactive and SW480 rereplic inactive.
O=C(Nc1ccccc1)OCCOc1ccc(Cl)cc1Cl was read as DT40 TDP1 CPT inconclusive, MCF10A rereplic inactive, DT40 TDP1 no CPT inactive, IL-1B inflam inh inactive and SW480 rereplic inconclusive.
CC(C)[C@H](CO)NC(=O)[C@H]1O[C@@H](n2ccc(=O)[nH]c2=O)[C@H](O)[C@@H]1O was read as DT40 TDP1 CPT inactive, DT40 TDP1 no CPT inactive and IL-1B inflam inh inactive.
CC1CN(S(=O)(=O)c2cccc3nsnc23)CC(C)O1 (configuration not stated) was read as DT40 TDP1 CPT inactive, MCF10A rereplic 18µM, DT40 TDP1 no CPT inactive, Chronic BCR inh inconclusive, IL-1B inflam inh inactive and SW480 rereplic inactive.
Screening CCCCN(CC)C(=O)CSc1nc2c(sc3ccccc32)c(=O)n1CCc1ccccc1 returned DT40 TDP1 CPT inconclusive, DT40 TDP1 no CPT 5.17µM and Chronic BCR inh inactive.
COc1ccc(NC(=O)N2CC3(CCN(C(=O)c4ccco4)CC3)C2)cc1 was read as DT40 TDP1 CPT inactive and DT40 TDP1 no CPT inactive.
`COc1ccccc1OC(C)C(=O)Nc1c(C(=O)c2ccc(Cl)cc2)oc2ccccc12` (configuration not stated) gave DT40 TDP1 CPT inactive and DT40 TDP1 no CPT inactive.
For CC(=O)N1CCc2c(sc(NC(=O)CS(=O)(=O)c3ccc(F)cc3)c2C#N)C1 the results were DT40 TDP1 CPT inconclusive, MCF10A rereplic inconclusive, DT40 TDP1 no CPT inactive, Chronic BCR inh inactive, IL-1B inflam inh inactive and SW480 rereplic inconclusive.
`CN1CCCCC1(C)C(=O)NCc1ccc(C(C)(C)C)cc1` (configuration not stated) gave DT40 TDP1 CPT inactive, DT40 TDP1 no CPT inactive and IL-1B inflam inh inactive.
CC(C)c1ccc(-c2noc(C3CCCN(C(=O)c4ccc(F)cc4F)C3)n2)cc1 (configuration not stated) was read as DT40 TDP1 CPT inconclusive, MCF10A rereplic 11.6µM, DT40 TDP1 no CPT 20.6µM, Chronic BCR inh inactive, IL-1B inflam inh inconclusive and SW480 rereplic inconclusive.
`CCS(=O)(=O)N1Cc2ccccc2CC1C(=O)Nc1nc(C)cs1` (configuration not stated) gave DT40 TDP1 CPT inactive, MCF10A rereplic inactive[9.22 µM], DT40 TDP1 no CPT inconclusive, Chronic BCR inh inconclusive, IL-1B inflam inh inactive and SW480 rereplic inactive.
For CCCCn1nc(C(=O)N2CCN(S(=O)(=O)c3ccccc3)CC2)c2ccccc2c1=O the results were DT40 TDP1 CPT inconclusive, MCF10A rereplic inactive, DT40 TDP1 no CPT 15µM, Chronic BCR inh inactive, IL-1B inflam inh inactive and SW480 rereplic inactive.
For O=C(c1ccccc1)c1ccc(OCC(O)CN2CCN(S(=O)(=O)N3CCCCC3)CC2)cc1 (configuration not stated) the results were DT40 TDP1 CPT inconclusive, MCF10A rereplic inactive, DT40 TDP1 no CPT 18µM, Chronic BCR inh inconclusive, IL-1B inflam inh inactive and SW480 rereplic inactive.
For CCCN(C(=O)Nc1cn(CC(C)C)c(=O)c2ccccc12)c1ccc(F)cc1 the results were DT40 TDP1 CPT 7.3µM and DT40 TDP1 no CPT 18µM.
O=C(NCc1ccccc1Cl)C(=O)NCC(c1cccs1)S(=O)(=O)c1ccccc1 (configuration not stated) was read as DT40 TDP1 CPT 15µM, DT40 TDP1 no CPT 18µM and Chronic BCR inh inactive.
Screening OCCCNc1nc(-c2ccc(Cl)cc2)nnc1-c1ccc(Br)cc1 returned DT40 TDP1 CPT 23.1µM, MCF10A rereplic inactive, DT40 TDP1 no CPT 20.6µM, Chronic BCR inh inconclusive, IL-1B inflam inh -78.4 and SW480 rereplic inactive.
`COCCCNC(=O)C[C@@H]1C[C@@]2(C(=O)OC)CC(C)(C)CC=C2N(Cc2cccc3ccccc23)C1=O` gave DT40 TDP1 CPT inconclusive, DT40 TDP1 no CPT inconclusive and IL-1B inflam inh inactive.
CCc1ccccc1NC(=O)Cn1nnc2sc3c(c2c1=O)CCC(C(C)(C)C)C3 (configuration not stated) was read as DT40 TDP1 CPT 16µM and DT40 TDP1 no CPT 15µM.
`Cc1cc(-c2ccc(C)c(S(=O)(=O)NCC3CCN(Cc4cccc(F)c4)CC3)c2)on1` gave DT40 TDP1 CPT inconclusive, MCF10A rereplic inactive, DT40 TDP1 no CPT inconclusive, Chronic BCR inh inactive, IL-1B inflam inh inactive and SW480 rereplic inconclusive.
Clc1ccc2c(c1)C1OCCC1C(c1ccco1)N2 (configuration not stated) was read as DT40 TDP1 CPT inconclusive, MCF10A rereplic inconclusive, DT40 TDP1 no CPT inconclusive, Chronic BCR inh inconclusive, IL-1B inflam inh -74 and SW480 rereplic inactive.
Screening COc1ccccc1CNC(=O)COc1cc2c(c3oc(=O)cc(C)c13)CCC(C)(C)O2 returned DT40 TDP1 CPT 23µM, MCF10A rereplic inconclusive, DT40 TDP1 no CPT 23µM, Chronic BCR inh inactive, IL-1B inflam inh -61 and SW480 rereplic inconclusive.
Screening COc1ccc(C(=O)N2CCC(C(=O)Nc3ccc(Cl)cc3)CC2)cc1 returned DT40 TDP1 CPT 5.8µM and DT40 TDP1 no CPT inconclusive.
CCOC(=O)C1(CCc2ccccc2)CCN(Cc2ccc(OC)cc2)CC1 was read as DT40 TDP1 CPT inactive, MCF10A rereplic inactive, DT40 TDP1 no CPT inactive, Chronic BCR inh inactive, IL-1B inflam inh inactive and SW480 rereplic inactive.
`CCN1CCN(CCCOc2ccc(Cl)cc2Br)CC1` gave DT40 TDP1 CPT inconclusive, MCF10A rereplic inconclusive, DT40 TDP1 no CPT 16µM, Chronic BCR inh inconclusive, IL-1B inflam inh inactive and SW480 rereplic inconclusive.
